Measured values as given in PubChem BioAssay (NCI).
Compounds without any hit were thinned out: in the full panel of roughly 79,000, 15% have a hit. Calls of active or inactive are those of the source. Rule as the data show it: active = growth inhibition above about 70%; inactive = the rest.

Experiments:
[1] = NCI Yeast Anticancer Drug Screen. Data for the rad50 strain (AID 155);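 also: 0% = growth of vehicle-only cultures of the same strain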; details: S. cerevisiae rad50 strain growth inhibition, hits give high values
In short: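 Readout: growth inhibition relative to vehicle-treated cultures. Compound exposure was carried out in a genetically defined yeast strain deficient in DNA damage repair.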

[2] = NCI Yeast Anticancer Drug Screen. Data for the mec2-1 strain (AID 157); details: S. cerevisiae mec2-1 strain, hits give high values
In short: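 Readout is yeast growth inhibition, normalised to vehicle-treated controls, in the mec2-1 strain exposed to compound.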

[3] = NCI Yeast Anticancer Drug Screen. Data for the sgs1 mgt1 strain (AID 161);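 also: 0% = growth of cultures given vehicle only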; details: S. cerevisiae sgs1 mgt1 strain, hits give high values
In short: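 Growth of a repair-deficient yeast mutant was monitored after compound treatment and expressed as inhibition relative to vehicle-treated cultures.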

[4] = NCI Yeast Anticancer Drug Screen. Data for the cln2 rad14 strain (AID 165);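 also: 0% = growth equal to vehicle treated cultures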; details: S. cerevisiae cln2 rad14 strain, hits give high values
In short: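 Relative to vehicle controls, growth inhibition of compound-treated cln2 rad14 yeast was recorded.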

[5] = NCI Yeast Anticancer Drug Screen. Data for the bub3 strain (AID 167); details: S. cerevisiae bub3 mutant strain, hits give high values
In short: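 Readout: yeast growth inhibition, expressed relative to vehicle-only wells. The test organism is a mutant strain from a panel with lesions in DNA repair or checkpoint genes.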

[6] = NCI Yeast Anticancer Drug Screen. Data for the mlh1 rad18 strain (AID 175); details: S. cerevisiae mlh1 rad18 strain growth inhibition, hits give high values
In short: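 Test agents were incubated with a yeast strain of defined genotype (DNA damage repair defect). Inhibition of growth was derived by comparison with vehicle-exposed cultures.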

[7] = at 5.0 µM (retest, dose inferred, filed as 0.5)
[8] = at 50.0 µM (retest, dose inferred, filed as 5.0)

Measured: growth inhibition

COc1ccc(N=N/N=c2\sc3cc(Cl)ccc3n2C)cc1
inactive: [1]; [7] 29% | [1]; [8] 57% | [1]; at 50.0 µM 36.9% | [2]; [7] 18% | [2]; [8] 43% | [2]; at 50.0 µM 6.15% | [3]; [7] 21% | [3]; [8] 42% | [3]; at 50.0 µM -30.4% | [4]; [7] 28% | [4]; [8] 56% | [4]; at 50.0 µM 30.4% | [5]; [7] 21% | [5]; [8] 62% | [5]; at 50.0 µM 5% | [6]; [7] 28% | [6]; [8] 63% | [6]; at 50.0 µM 38.2%

CCCCNc1ccc(C(=O)OC2CCN(C)CC2)c(Cl)c1
active: [1]; [7] 99% | [1]; [8] 96% | [1]; at 50.0 µM 97% | [2]; [7] 99% | [2]; [8] 97% | [2]; at 50.0 µM 94.5% | [3]; [7] 99% | [3]; [8] 98% | [3]; at 50.0 µM 95.9% | [4]; [7] 98% | [4]; [8] 96% | [4]; at 50.0 µM 84% | [5]; [7] 99% | [5]; [8] 97% | [5]; at 50.0 µM 96.3% | [6]; [7] 99% | [6]; [8] 96% | [6]; at 50.0 µM 92.8%

COc1cc[c]([Sn]([O][Sn]([Cl])([c]2ccc(OC)cc2)[c]2ccc(OC)cc2)[c]2ccc(OC)cc2)cc1
active: [1]; [8] 95% | [2]; [8] 86% | [3]; [8] 98% | [4]; [8] 88% | [5]; [8] 96% | [5]; at 50.0 µM 71.3% | [6]; [8] 94% | [6]; at 50.0 µM 73.7%
inactive: [1]; [7] 47% | [1]; at 50.0 µM 27.7% | [2]; [7] 31% | [2]; at 50.0 µM 32.9% | [3]; [7] 58% | [3]; at 50.0 µM 69.8% | [4]; [7] 28% | [4]; at 50.0 µM 53.5% | [5]; [7] 50% | [6]; [7] 55%

CCCC/C=C(\CCCNCCCC)[Si](C)(C)C
active: [1]; [8] 96% | [1]; at 50.0 µM 89.9% | [2]; [8] 99% | [2]; at 50.0 µM 92.8% | [3]; [7] 77% | [3]; [8] 99% | [3]; at 50.0 µM 93.3% | [4]; [8] 98% | [4]; at 50.0 µM 90.8% | [5]; [7] 78% | [5]; [8] 99% | [5]; at 50.0 µM 91% | [6]; [7] 81% | [6]; [8] 98% | [6]; at 50.0 µM 90.7%
inactive: [1]; [7] 52% | [2]; [7] 49% | [4]; [7] 53%

S=c1sc2nc(Cl)nc(Cl)c2s1
active: [1]; [7] 99% | [1]; [8] 99% | [1]; at 50.0 µM 87.1% | [2]; [7] 100% | [2]; [8] 99% | [2]; at 50.0 µM 88.3% | [3]; [7] 100% | [3]; [8] 99% | [3]; at 50.0 µM 89.5% | [4]; [7] 97% | [4]; [8] 99% | [4]; at 50.0 µM 89.5% | [5]; [7] 100% | [5]; [8] 100% | [5]; at 50.0 µM 87.4% | [6]; [7] 99% | [6]; [8] 98% | [6]; at 50.0 µM 89.3%

CCOC(=O)/N=C(\N)SCc1ccccc1
inactive: [1]; [7] 21% | [1]; [8] 3% | [1]; at 50.0 µM 10.9% | [2]; [7] -4% | [2]; [8] -6% | [2]; at 50.0 µM 1.05% | [3]; [7] 13% | [3]; [8] -8% | [3]; at 50.0 µM -12.8% | [4]; [7] -7% | [4]; [8] -8% | [4]; at 50.0 µM -6.25% | [5]; [7] 0% | [5]; [8] -7% | [5]; at 50.0 µM 49.5% | [6]; [7] -3% | [6]; [8] -2% | [6]; at 50.0 µM -5.95%

O=C(Cc1nc2ccc(Cl)cc2nc1CC(=O)c1ccccc1)c1ccccc1
inactive: [1]; [7] 10% | [2]; [7] 2% | [3]; [7] -2% | [3]; at 50.0 µM 61.7% | [4]; [7] -5% | [4]; at 50.0 µM 67.3% | [5]; [7] -1% | [6]; [7] 7%
active: [1]; [8] 96% | [1]; at 50.0 µM 95.2% | [2]; [8] 93% | [2]; at 50.0 µM 85.5% | [3]; [8] 94% | [4]; [8] 92% | [5]; [8] 97% | [5]; at 50.0 µM 77.5% | [6]; [8] 96% | [6]; at 50.0 µM 96.3%

COc1ccc(N=NC(C(=O)c2ccccc2)C(=O)c2ccccc2)cc1
inactive: [1]; [7] 29% | [2]; [7] -1% | [3]; [7] 20% | [4]; [7] 6% | [5]; [7] -3% | [6]; [7] -18%
active: [1]; [8] 96% | [1]; at 50.0 µM 92.3% | [2]; [8] 94% | [2]; at 50.0 µM 93.2% | [3]; [8] 94% | [3]; at 50.0 µM 92.4% | [4]; [8] 95% | [4]; at 50.0 µM 88.7% | [5]; [8] 97% | [5]; at 50.0 µM 91.2% | [6]; [8] 97% | [6]; at 50.0 µM 91.2%

CC(=O)OCC1OC(c2cccc3c2c2ccccc2n3S(=O)(=O)c2ccccc2)C(O)C1O (configuration not stated)
inactive: [1]; [7] 1% | [1]; at 50.0 µM 17.4% | [2]; [7] 1% | [2]; at 50.0 µM -0.7% | [3]; [7] -1% | [3]; at 50.0 µM 7.15% | [4]; [7] 2% | [4]; at 50.0 µM 1.25% | [5]; [7] 0% | [5]; at 50.0 µM 7.8% | [6]; [7] 1% | [6]; at 50.0 µM 37.9%
active: [1]; [8] 93% | [2]; [8] 97% | [3]; [8] 97% | [4]; [8] 98% | [5]; [8] 98% | [6]; [8] 98%
